PGC1a acetyl inh = inhibitors of PGC1a acetylation signal, primary screen, cell-based, U2OS, AlphaScreen, inhibitor mode; 0.17% of 350,000 active; inhibition, % at 15.6 µM; AID 651687, 2012; AlphaScreen anti-acetyl-lysine; with virally co-expressed GCN5 acetyltransferase;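 active = every replicate shows inhibition of at least 40%; inconclusive = mean inhibition at least 40% but some replicate below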;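 note: 0% = neutral control wells and 100% = positive control wells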
EBV LMP1 NFkB = EBV LMP1-driven NF-kappaB luciferase reporter inhibitors, primary screen, cell-based, luminescence, single point. LMP1-induced NF-kappaB luciferase reporter cells. inhibition, % at 12.5 µM. 0.69% of 350,000 active. AID 504558, 2011; in the data active = inhibition above about 41%; inconclusive = no clear call, values can overlap the other calls;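 note: 0% = neutral control wells and 100% = reference inhibitor control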
MITF TRPM1 inh = inhibitors of MITF-dependent TRPM1 promoter reporter, primary screen, cell-based, SK-MEL-5, single point, luciferase. SK-MEL-5 TRPM1 promoter luciferase, 24 h. inhibition, % at 12.5 µM. 0.83% of 330,000 active. AID 488899, 2010;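 active = mean inhibition across replicates of 60% or more, whatever share of single replicates reaches that level; inconclusive = some that reach 60%, reason not given; inactive = mean inhibition across replicates below 60%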
LGR2 antag = inhibitors of bursicon-induced LGR2 CRE-luciferase signal, primary screen, cell-based, HEK293, CRE-luciferase reporter, bursicon stimulation; inhibition, % at 9.99 µM; Drosophila bursicon receptor LGR2 (rickets); bursicon-stimulated, 4 h; 0.35% of 380,000 active; AID 720647, 2013;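 active = drop in luminescence signal, shown as inhibition above about 50% in the replicate tests, limit read from the data, passing the limit was not always enough; inconclusive = probably only some replicates passing the limit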;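 note: agonist challenge used bursicon conditioned medium at about half maximal strength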
PAX8 inh HTS = inhibitors of PAX8-driven TPO luciferase reporter, primary screen, RMG-I cells, single concentration. SteadyGlo, 24 h. inhibition, % at 12.6 µM. 1.2% of 360,000 active. AID 652154, 2013;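 active = mean replicate inhibition at least 60% with every replicate also reaching 60%; inconclusive = only one of the two criteria is met; inactive = mean below 60% and not all replicates reaching 60%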;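 note: luciferase light reporting Pax8 driven TPO promoter activity; plate controls were median of neutral control wells for no effect and mitoxantrone controls for full effect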
EWS-Fli inh = EWS/Fli-driven NR0B1 reporter inhibitors, primary screen, A673 cells, NR0B1 luciferase, luminescence, MLPCN library; viability-normalised; inhibition, % at 12.6 µM; 0.67% of 350,000 active;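 active = mean inhibition of at least 50% after viability correction, with every replicate also passing that limit; inconclusive = mean reaches 50% but only one of two replicates passes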;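 note: firefly luciferase signal divided by Alamar Blue viability fluorescence both relative to DMSO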
* marks the source's active call; other numbers are inactive results; ? = inconclusive; / = not tested or not shown. Shown are actives, neighbours in structure and some others; about 2.2% of the full set was active somewhere.

SMILES	PGC1a acetyl inh	EBV LMP1 NFkB	MITF TRPM1 inh	LGR2 antag	PAX8 inh HTS	EWS-Fli inh
Cn1c(SCC(=O)N/N=C/c2cc([N+](=O)[O-])ccc2O)nnc1-c1ccccc1	4	18	5	7	-5	2
COc1ccc(OC)c(-c2nnc3n2N=C(c2ccc(OC)c(OC)c2)CS3)c1	/	14	50	-23	53	56*
CCOC(=O)C1=C(C)N=c2s/c(=C\c3ccc(O)c([N+](=O)[O-])c3)c(=O)n2C1c1ccccc1OC (configuration not stated)	6	4	12	0	-8	16
N#Cc1cccc(-c2ccc3c(c2)[C@H]2[C@H](CCN2C(=O)C2CCCCC2)[C@H](CO)N3)c1	-21	/	/	12	66*	12
Cc1onc(-c2ccccc2)c1C(=O)Nc1ncc([N+](=O)[O-])s1	/	-1	3	18	20	19
C[C@@H]1CN([C@@H](C)CO)C(=O)Cc2cc(NC(=O)Cc3cn(C)c4ccccc34)ccc2O[C@H]1CN(C)Cc1ccc(C(F)(F)F)cc1	-8	/	/	9	71*	17
C[C@H](CO)N1C[C@H](C)[C@H](CN(C)Cc2ccc(F)cc2)Oc2ncc(-c3ccc(F)cc3)cc2C1=O	-1	/	/	0	/	-2
CNC[C@H](CC1CCCCC1)NC[C@H](CO)NCC1(c2ccccc2)CC1	-1	-9	66*	10	13	9
Nc1nn(-c2ccccc2)nc1C(=O)OCc1ccccc1	72*	-10	-37	-17	25	-38
Cc1ccc(S(=O)(=O)Nc2ccc3c(c2)C(=O)N([C@@H](C)CO)C[C@@H](C)[C@@H](CN(C)Cc2ccc(C(F)(F)F)cc2)OCCCC[C@H](C)O3)cc1	-4	/	/	25	87*	28
Cc1ccc(-n2nnnc2CNC(=O)c2ccc([N+](=O)[O-])o2)cc1C	/	-40	62*	7	84*	26
C[C@@H]1CN([C@H](C)CO)C(=O)CCCn2cc(nn2)CO[C@H]1CN(C)Cc1ccc(C(F)(F)F)cc1	-9	/	/	-4	/	3
COC(=O)c1ccc2nc(-c3cccc(N)c3)cn2c1	-3	61*	52	85*	-38	38
C[C@@H]1CCCCO[C@@H](CN(C)Cc2ccc(C(F)(F)F)cc2)[C@@H](C)CN([C@@H](C)CO)C(=O)c2cc(NS(=O)(=O)c3ccc(F)cc3)ccc2O1	10	/	/	7	86*	0
O=C(C[C@H]1CC[C@@H]2[C@H](COC[C@H](O)CN2Cc2cccc(-c3ccncc3)c2)O1)N1CCN(c2ccccc2)CC1	-7	/	/	2	7	24
C[C@H](NC(=O)[C@H]1[C@H](CO)[C@H]2Cn3c(cccc3=O)[C@H]2N1S(C)(=O)=O)c1ccccc1	/	/	/	-21	0	-11
CC1C2CC(C/C2=N/NC(=O)c2cccs2)C1(C)C (configuration not stated)	/	-14	5	-14	0	13
C[C@H](CO)N1C[C@H](C)[C@H](CN(C)C(=O)Cc2ccccc2)OCc2ccccc2-c2c(n(C)c3ccccc23)C1=O	23	/	/	11	9	-3
O=C(N/N=C/c1cccnc1)c1cc(-c2ccc(Cl)cc2)nc2ccccc12	/	-7	9	-13	24	12
C[C@H]1CN([C@@H](C)CO)C(=O)c2c(c3ccccc3n2C)-c2ccccc2CO[C@@H]1CN(C)S(=O)(=O)c1ccccc1F	-20	/	/	17	74*	7
CCOC(=O)c1csc(NC(=O)c2ccccc2)n1	12	-27	/	-51	-182	4
CCCCCc1ccc(OCCCC[n+]2ccccc2)c(CCCCC)c1	-4	55*	87*	/	/	/
Cc1ccc(-n2c(-c3ccccc3)c[n+]3c2CCc2ccccc2-3)c(C)c1	/	32	76*	39	91*	35
O=C(Nc1ccc(-c2nc3cccnc3s2)cc1)C1CCCO1 (configuration not stated)	/	65*	/	90*	0	66*
Cc1cc(NC(=O)c2ccccc2Cl)c(C(C)C)cc1O	-9	-5	-6	/	/	/
SMILES	PGC1a acetyl inh	EBV LMP1 NFkB	MITF TRPM1 inh	LGR2 antag	PAX8 inh HTS	EWS-Fli inh
CC1(C)CCC(=O)N(c2ccc(OC(F)(F)F)cc2)C1=O	-6	-5	2	-22	-24	-9
Fc1ccc(CNc2ncccn2)cc1	0	0	12	-3	13	-14
O=S1(=O)Nc2c(ccc3cccnc23)-c2ccccc21	-51	7	77*	/	/	/
C[C@@H]1CN([C@H](C)CO)C(=O)c2cc(NS(=O)(=O)c3ccc(Cl)cc3)ccc2O[C@@H](C)CCCCO[C@H]1CN(C)S(=O)(=O)c1ccc(Cl)cc1	0	/	/	13	95*	15
O=[N+]([O-])c1ccc(S(=O)(=O)CC(CN2CCOCC2)N2CCOCC2)cc1 (configuration not stated)	-43	-15	28	31	12	-7
CN(C)S(=O)(=O)c1ccc(C(=O)NCC2CC2(Cl)Cl)cc1 (configuration not stated)	/	43*	-2	-6	-16	0
Cc1ccc(C(=O)Nc2nc(-c3ccccn3)cs2)s1	16	27	19	/	43	-33
COc1ccc2c(c1)[n+](=O)c(C(C)=O)c(C)n2[O-]	-5	-10	1	/	1	/
CC1CCN(S(=O)(=O)c2ccc3c(c2)C(=NO)c2cc(S(=O)(=O)N4CCC(C)CC4)ccc2-3)CC1	-65	-166	100*	/	/	/
CCc1ccc(-c2cc3c(=O)n(CC(=O)NCCCN4CCC(Cc5ccccc5)CC4)nc(C)n3n2)cc1	/	-13	96*	9	-4	3
C[C@@H]1CCCCO[C@@H](CN(C)C(=O)C2CCCCC2)[C@H](C)CN([C@@H](C)CO)C(=O)c2cc(NC(=O)CCCN(C)C)ccc2O1	/	/	/	-4	/	/
CN1CCN(C(=O)C[C@@H]2CC[C@H]3[C@@H](COC[C@@H](O)CN3C(=O)C3CC3)O2)CC1	-2	/	/	-14	-10	-1
Cc1ccc(S(=O)(=O)N(C)C[C@@H]2Oc3cc(C4=CCCC4)ccc3S(=O)(=O)N([C@H](C)CO)C[C@@H]2C)cc1	-25	/	/	-13	67*	6
C[C@@H](NC(=O)C[C@H]1C=C[C@H](NC(=O)Cc2ccccn2)[C@H](CO)O1)c1ccccc1	4	/	/	-26	/	/
COc1cccc(N=Nc2ccc3ccccc3c2O)c1	/	-10	6	16	-89	-24
CCOCCCNC(=O)c1cc2c(=O)n3cccc(C)c3nc2n1C	-3	-7	-3	17	15	52*
